# PubChem BioAssay (Tox21)
# Several values for one entry are separate records, joined by “and”; a condition that tells them apart may be missing. Equal entries are not always repeated. A number with no mark means an inactive call. Inconclusive results are not listed. Where a call stands in place of a potency, no number is given. Activity calls are given as the source filed them. Unless noted, calls come from the whole dose curve; as a rule, active = well fitted curve in the direction sought with a large enough effect in the repeat runs; inconclusive = weak or mixed curves; inactive = no such curve, though single readings can be large; an effect the other way counts as inactive or inconclusive.
# What was measured:
# [1] = biological target: Estrogen receptor beta (Homo sapiens) (UniProt Q92731); test: qHTS assay to identify small molecule agonists of the estrogen receptor beta (ER-beta) signaling pathway (AID 1259377; active = well fitted activation curve with a large enough effect in the signal ratio in the repeat runs, not every such curve was filed as active; the % refers to the signal ratio)
# Chain of Estrogen receptor beta (Homo sapiens) (Q92731 whole entry, looked up): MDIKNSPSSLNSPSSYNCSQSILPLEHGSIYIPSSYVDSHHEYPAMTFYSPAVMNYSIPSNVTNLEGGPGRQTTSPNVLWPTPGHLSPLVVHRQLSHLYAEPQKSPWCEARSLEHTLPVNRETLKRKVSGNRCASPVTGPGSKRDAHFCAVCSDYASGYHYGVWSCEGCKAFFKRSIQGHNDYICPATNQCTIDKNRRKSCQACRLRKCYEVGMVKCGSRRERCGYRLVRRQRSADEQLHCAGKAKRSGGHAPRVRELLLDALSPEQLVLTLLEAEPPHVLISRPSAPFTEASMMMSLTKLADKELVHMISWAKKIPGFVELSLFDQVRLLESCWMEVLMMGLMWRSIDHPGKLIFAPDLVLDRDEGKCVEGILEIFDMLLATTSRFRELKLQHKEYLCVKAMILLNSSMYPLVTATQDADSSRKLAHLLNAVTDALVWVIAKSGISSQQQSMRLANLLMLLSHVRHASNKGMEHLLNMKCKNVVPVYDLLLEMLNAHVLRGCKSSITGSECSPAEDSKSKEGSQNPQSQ
# Summary of the method: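 HEK293T ER-beta-UAS-bla; 2% charcoal-stripped FBS; cells pre-incubated 6 hr, compound 16 hr, 37C/5% CO2; LiveBLAzer B/G FRET substrate 2 h RT; fluorescence intensity read.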
# [2] = biological target: Estrogen receptor beta (Homo sapiens) (UniProt Q92731); test: qHTS assay to identify small molecule antagonists of the estrogen receptor beta (ER-beta) signaling pathway (AID 1259378; active = well fitted inhibition curve with a large enough effect in the signal ratio in the repeat runs, not every such curve was filed as active; the % refers to the signal ratio)
# Summary of the method: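 Antagonist mode: compounds added to beta-lactamase reporter HEK293T ER-beta-UAS cells stimulated with E2 (1nM final), 16 hr at 37C. LiveBLAzer B/G FRET substrate, 2 hours room temperature, fluorescence read-out.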
# [3] = qHTS assay to identify small molecule agonists of the androgen receptor (AR) signaling pathway in the presence of an antagonist - cell viability counter screen (AID 1259379); note: nearly all actives have a fitted effect of over 25% in size; note: potency is the fitted concentration of half-maximal effect
# Summary of the method: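 Seed MDA-kb2 at 3,000 cells/well; incubate 5 hr, 37C, 0% CO2. Add nilutamide to 3.0uM final, then pin compounds at 15 concentrations. Incubate 16 hr. Add CellTiter-Fluor at 15 hr, read fluorescence after 1 hr.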
# [4] = qHTS assay to identify small molecule agonists of the estrogen receptor beta (ER-beta) signaling pathway - cell viability counter screen (AID 1259380); note: nearly all actives have a fitted effect of over 30% in size; note: potency is the fitted concentration of half-maximal effect
# Summary of the method: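 CellTiter-Glo read, 30 min RT, same wells as bla assay; cells ER-beta-UAS-bla HEK293T; 16 hr compound, 37C; medium 2% charcoal-stripped FBS.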
# [5] = biological target: Androgen receptor (Homo sapiens) (UniProt P10275); test: qHTS assay to identify small molecule agonists of the androgen receptor (AR) signaling pathway in the presence of an antagonist (AID 1259381; calls by dose curve; note: nearly all actives have a fitted effect of over 15% in size)
# Chain of Androgen receptor (Homo sapiens) (P10275 whole entry, looked up): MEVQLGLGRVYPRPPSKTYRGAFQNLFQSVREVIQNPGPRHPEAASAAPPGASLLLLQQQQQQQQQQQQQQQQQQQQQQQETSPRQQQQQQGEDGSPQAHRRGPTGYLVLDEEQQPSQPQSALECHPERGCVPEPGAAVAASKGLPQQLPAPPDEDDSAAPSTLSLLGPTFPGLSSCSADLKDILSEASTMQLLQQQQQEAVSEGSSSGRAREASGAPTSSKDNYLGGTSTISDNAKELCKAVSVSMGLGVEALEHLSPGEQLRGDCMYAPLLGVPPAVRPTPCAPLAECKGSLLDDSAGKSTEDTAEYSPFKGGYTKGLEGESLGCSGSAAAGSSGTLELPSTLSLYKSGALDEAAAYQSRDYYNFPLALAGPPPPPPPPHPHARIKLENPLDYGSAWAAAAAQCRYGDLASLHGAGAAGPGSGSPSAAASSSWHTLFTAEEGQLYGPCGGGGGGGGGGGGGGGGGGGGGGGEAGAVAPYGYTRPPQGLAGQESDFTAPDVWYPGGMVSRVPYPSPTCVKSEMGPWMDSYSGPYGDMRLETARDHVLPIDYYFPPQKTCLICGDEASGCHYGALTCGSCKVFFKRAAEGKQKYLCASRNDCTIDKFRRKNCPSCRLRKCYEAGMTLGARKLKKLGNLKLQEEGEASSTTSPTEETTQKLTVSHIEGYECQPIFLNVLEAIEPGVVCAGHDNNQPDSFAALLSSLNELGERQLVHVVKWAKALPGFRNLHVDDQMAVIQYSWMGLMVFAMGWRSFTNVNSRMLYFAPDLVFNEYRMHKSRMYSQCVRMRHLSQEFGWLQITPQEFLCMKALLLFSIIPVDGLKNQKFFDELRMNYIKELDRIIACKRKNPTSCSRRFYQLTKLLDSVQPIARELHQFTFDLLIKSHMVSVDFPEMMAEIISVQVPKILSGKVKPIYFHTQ
# Summary of the method: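 Test compounds at 15 concentrations were incubated for 16hr with MDA-kb2 reporter cells in presence of 3.0uM nilutamide (final). Signal: ONE-Glo luciferase luminescence.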
# [6] = qHTS assay to identify small molecule antagonists of the estrogen receptor beta (ER-beta) signaling pathway - cell viability counter screen (AID 1259382); note: nearly all actives have a fitted effect of over 55% in size; note: potency is the fitted concentration of half-maximal effect
# Summary of the method: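 In this multiplexed counter screen, cells were seeded at 2,000 per well in medium with 2% charcoal-stripped FBS and incubated 6 hr before compound and 1nM final E2 were added. Sixteen hours later, ATP-based luminescence reported viability.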
# [7] = biological target: Estrogen receptor (Homo sapiens) (UniProt P03372); test: qHTS assay to identify small molecule agonists of the estrogen receptor alpha (ER-alpha) signaling pathway in the presence of an antagonist (AID 1259383; calls by dose curve; note: nearly all actives have a fitted effect of over 15% in size; note: potency is the fitted concentration of half-maximal effect; for activation: top concentration of the series differs between compounds)
# Chain of Estrogen receptor (Homo sapiens) (P03372 whole entry, looked up): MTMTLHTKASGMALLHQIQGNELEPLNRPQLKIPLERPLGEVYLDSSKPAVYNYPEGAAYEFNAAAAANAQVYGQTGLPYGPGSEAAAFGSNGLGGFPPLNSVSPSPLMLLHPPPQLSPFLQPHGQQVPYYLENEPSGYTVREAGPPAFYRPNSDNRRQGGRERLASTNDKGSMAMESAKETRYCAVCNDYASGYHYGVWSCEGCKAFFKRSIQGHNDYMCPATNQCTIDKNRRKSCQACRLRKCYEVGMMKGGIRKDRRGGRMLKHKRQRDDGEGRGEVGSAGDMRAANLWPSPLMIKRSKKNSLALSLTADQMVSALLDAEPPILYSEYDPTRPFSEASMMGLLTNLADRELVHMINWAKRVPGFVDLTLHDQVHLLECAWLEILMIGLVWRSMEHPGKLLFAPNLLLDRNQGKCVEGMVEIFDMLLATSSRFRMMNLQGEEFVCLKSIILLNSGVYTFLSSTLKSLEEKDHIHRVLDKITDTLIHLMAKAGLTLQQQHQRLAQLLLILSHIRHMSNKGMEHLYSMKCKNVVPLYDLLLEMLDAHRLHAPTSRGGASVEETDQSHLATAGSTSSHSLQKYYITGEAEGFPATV
# Summary of the method: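 Stably transfected VM7Luc4E2 reporter cells, kept 5 days in charcoal-stripped serum, received ICI-182,780 at 10.0nM final before compound addition. Following 22hr incubation at 37C and 5% CO2, luciferase signal was read by luminescence.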
# [8] = qHTS assay to identify small molecule agonists of the estrogen receptor alpha (ER-alpha) signaling pathway in the presence of an antagonist - cell viability counter screen (AID 1259386);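 note: cells exposed to compounds for 22 h at 37 °C before the viability read; nearly all actives have a fitted effect of over 30% in size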; note: potency is the fitted concentration of half-maximal effect
# Summary of the method: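 Viability counter screen using VM7Luc4E2 (full-length ER-alpha, four ERE-luciferase). The cells were treated with compounds alongside ICI-182,780 10.0nM for 22hr, and live-cell protease fluorescence was quantified with CellTiter-Fluor.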
# [9] = biological target: Progesterone receptor (Homo sapiens) (UniProt P06401); test: qHTS assay to identify small molecule agonists of the progesterone receptor (PR) signaling pathway (AID 1346784; calls by dose curve; note: nearly all actives have a fitted effect of over 30% in size)
# Chain of Progesterone receptor (Homo sapiens) (P06401 whole entry, looked up): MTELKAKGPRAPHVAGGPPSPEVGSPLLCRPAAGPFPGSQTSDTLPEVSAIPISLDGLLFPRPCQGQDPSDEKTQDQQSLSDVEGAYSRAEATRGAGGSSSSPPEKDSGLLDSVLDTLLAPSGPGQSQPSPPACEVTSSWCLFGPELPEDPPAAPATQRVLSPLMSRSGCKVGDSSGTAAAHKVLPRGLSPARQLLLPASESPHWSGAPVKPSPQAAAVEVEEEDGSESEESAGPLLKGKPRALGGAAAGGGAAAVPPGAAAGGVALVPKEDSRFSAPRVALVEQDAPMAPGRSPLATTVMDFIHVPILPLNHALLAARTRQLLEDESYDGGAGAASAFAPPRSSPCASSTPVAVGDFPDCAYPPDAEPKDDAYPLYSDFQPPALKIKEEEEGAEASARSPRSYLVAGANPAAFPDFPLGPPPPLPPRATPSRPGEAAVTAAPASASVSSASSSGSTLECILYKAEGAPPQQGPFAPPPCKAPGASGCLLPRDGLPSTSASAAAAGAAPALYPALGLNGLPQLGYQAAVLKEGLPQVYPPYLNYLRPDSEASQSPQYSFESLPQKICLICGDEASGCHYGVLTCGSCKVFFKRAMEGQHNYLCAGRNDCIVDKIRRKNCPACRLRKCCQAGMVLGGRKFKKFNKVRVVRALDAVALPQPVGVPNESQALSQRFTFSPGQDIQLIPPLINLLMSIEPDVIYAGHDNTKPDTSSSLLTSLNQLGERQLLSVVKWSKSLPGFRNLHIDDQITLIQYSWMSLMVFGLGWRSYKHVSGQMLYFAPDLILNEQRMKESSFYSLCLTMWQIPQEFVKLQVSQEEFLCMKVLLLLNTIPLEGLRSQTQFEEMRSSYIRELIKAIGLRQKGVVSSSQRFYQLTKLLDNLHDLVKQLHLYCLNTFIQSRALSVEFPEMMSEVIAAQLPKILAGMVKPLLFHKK
# Summary of the method: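 Beta-lactamase reporter read-out: after 16 hr compound treatment at 37C and a further 2 hr at room temperature with LiveBLAzer B/G FRET substrate, fluorescence was measured in PR-UAS-bla HEK 293T cells grown in 2% charcoal-stripped serum.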
# [10] = qHTS assay to identify small molecule antagonists of the progesterone receptor (PR) signaling pathway - cell viability counter screen (AID 1346798); note: nearly all actives have a fitted effect of over 50% in size; note: potency is the fitted concentration of half-maximal effect
# Summary of the method: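 HEK293T PR-UAS-bla, 2% charcoal-stripped FBS; 4 hr pre-plate; cpd + R5020, 16 h 37C; LiveBLAzer read first; then CellTiter-Glo 30 min RT, luminescence.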
# [11] = qHTS assay to identify small molecule agonists of the progesterone receptor (PR) signaling pathway - cell viability counter screen (AID 1346799; calls by dose curve; note: nearly all actives have a fitted effect of over 45% in size; note: potency is the fitted concentration of half-maximal effect)
# Summary of the method: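 Luminescence from CellTiter-Glo, added after the beta-lactamase FRET read in the same wells, gave cytotoxicity in PR-UAS-bla HEK293T cells treated with compounds for 16 hr at 37C.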
# [12] = qHTS assay to identify small molecule antagonists of the TGF-beta/Smad signaling pathway - cell viability counter screen (AID 1346824); note: nearly all actives have a fitted effect of over 50% in size; note: potency is the fitted concentration of half-maximal effect
# Summary of the method: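 Cytotoxicity counter-screen run in the same wells as the beta-lactamase Smad reporter read: CellTiter-Glo luminescence after 30 min at room temperature. HEK 293T SBE-bla cells had 5 hr compound exposure at 37 C with TGF-beta1 (0.25 ng/mL stock).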
# [13] = qHTS assay to identify small molecule agonists of the TGF-beta/Smad signaling pathway - cell viability counter screen (AID 1346829); note: nearly all actives have a fitted effect of over 45% in size; note: potency is the fitted concentration of half-maximal effect
# Summary of the method: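 Here the cytotoxicity of library compounds is measured in SBE-bla HEK 293T cells treated for 5 hr, using CellTiter-Glo added to wells already read for the beta-lactamase reporter.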
# [14] = qHTS assay to identify small molecule agonists of the TGF-beta/Smad signaling pathway (AID 1346859; active = well fitted activation curve with a large enough effect in the signal ratio in the repeat runs, not every such curve was filed as active; the % refers to the signal ratio; note: series mostly up to about 77 µM)
# Summary of the method: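 SBE-bla HEK 293T, 4,000 cells/well, plated o/n; cpd in DMSO, 5 hr, 37 C/5% CO2; B/G FRET substrate 2 hr RT; ex 405, em 460/530 nm.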
# [15] = biological target: Thyrotropin-releasing hormone receptor (Homo sapiens) (UniProt P34981); test: qHTS assay to identify small molecule antagonists of the thyrotropin-releasing hormone receptor (TRHR) signaling pathway (AID 1346877; active = well fitted inhibition curve with a large enough effect in the repeat runs, not every such curve was filed as active; note: series mostly up to about 51 µM)
# Chain of Thyrotropin-releasing hormone receptor (Homo sapiens) (P34981 whole entry, looked up): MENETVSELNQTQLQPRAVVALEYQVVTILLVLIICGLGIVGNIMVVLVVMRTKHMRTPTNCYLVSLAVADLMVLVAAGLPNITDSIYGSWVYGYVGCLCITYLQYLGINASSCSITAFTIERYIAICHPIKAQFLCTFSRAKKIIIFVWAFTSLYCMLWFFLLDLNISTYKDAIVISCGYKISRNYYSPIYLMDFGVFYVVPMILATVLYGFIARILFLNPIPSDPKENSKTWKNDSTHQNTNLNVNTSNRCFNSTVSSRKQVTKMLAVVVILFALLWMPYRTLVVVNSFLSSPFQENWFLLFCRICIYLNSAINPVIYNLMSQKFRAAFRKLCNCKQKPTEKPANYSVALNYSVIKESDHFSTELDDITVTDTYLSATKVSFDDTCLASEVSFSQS
# Summary of the method: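 Following an 18 h incubation at 37 °C and a 2 h calcium dye load, TRHR-HEK293 cells were exposed to compound (5 min, room temperature) and challenged with TRH, 1 nM final.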
# [16] = biological target: Progesterone receptor (Homo sapiens) (UniProt P06401); test: qHTS assay to identify small molecule antagonists of the progesterone receptor (PR) signaling pathway (AID 1346795; active = well fitted inhibition curve with a large enough effect in the signal ratio in the repeat runs, not every such curve was filed as active; the % refers to the signal ratio)
# Summary of the method: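 Read-out is fluorescence from the LiveBLAzer B/G FRET substrate, cleaved by a UAS-controlled beta-lactamase in PR-UAS-bla HEK293T cells after 16 hr exposure to compound plus 1 nM promegestone (final), followed by 2 hr at room temperature.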
# [17] = qHTS assay to identify small molecule antagonists of the sonic hedgehog signaling (Shh) pathway (AID 1259369; calls by dose curve; note: nearly all actives have a fitted effect of over 45% in size; note: potency is the fitted concentration of half-maximal effect)
# Summary of the method: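 For antagonist detection, the reporter line received test compounds together with conditioned medium, incubated 24hr at 37 C, 5% CO2, then luminescence was recorded following 30min room-temperature luciferase reagent incubation.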
# [18] = qHTS assay to identify small molecule agonists or antagonists of the thyroid stimulating hormone receptor (TSHR) signaling pathway - wild type cell line counter screen (AID 1259384; calls by dose curve)
# Summary of the method: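 Counter screen in untransfected Hek293: compounds (15-point titration, triplicate) plus phosphodiesterase inhibitor Ro20-1724 added after 18 h plating; 30 min RT. Intracellular cAMP via competitive d2/cryptate immunoassay, 1 h incubation.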
# [19] = biological target: Thyrotropin receptor (Homo sapiens) (UniProt P16473); test: qHTS assay to identify small molecule antagonists of the thyroid stimulating hormone receptor (TSHR) signaling pathway (AID 1259385; calls by dose curve; note: nearly all actives have a fitted effect of over 20% in size)
# Chain of Thyrotropin receptor (Homo sapiens) (P16473 whole entry, looked up): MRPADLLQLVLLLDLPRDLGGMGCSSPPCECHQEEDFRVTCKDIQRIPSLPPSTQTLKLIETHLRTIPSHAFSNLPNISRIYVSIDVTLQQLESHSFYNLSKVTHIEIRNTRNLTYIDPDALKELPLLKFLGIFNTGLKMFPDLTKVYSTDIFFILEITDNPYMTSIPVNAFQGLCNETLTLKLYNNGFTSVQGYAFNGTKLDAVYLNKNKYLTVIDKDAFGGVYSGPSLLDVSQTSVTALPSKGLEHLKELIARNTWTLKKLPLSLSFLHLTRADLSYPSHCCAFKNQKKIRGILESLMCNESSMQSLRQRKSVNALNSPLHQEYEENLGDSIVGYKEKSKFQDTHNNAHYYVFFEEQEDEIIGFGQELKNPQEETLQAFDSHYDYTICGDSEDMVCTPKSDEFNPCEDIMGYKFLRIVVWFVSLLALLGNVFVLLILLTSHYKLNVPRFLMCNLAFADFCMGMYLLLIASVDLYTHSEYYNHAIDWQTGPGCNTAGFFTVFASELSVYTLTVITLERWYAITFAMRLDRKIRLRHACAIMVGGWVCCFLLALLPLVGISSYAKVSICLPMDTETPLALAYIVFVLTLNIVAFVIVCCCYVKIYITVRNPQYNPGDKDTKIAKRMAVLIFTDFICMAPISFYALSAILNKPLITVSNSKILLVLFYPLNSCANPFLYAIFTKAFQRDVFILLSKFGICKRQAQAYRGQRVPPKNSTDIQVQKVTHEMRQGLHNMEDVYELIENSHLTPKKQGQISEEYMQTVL
# Summary of the method: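 Antagonist mode: compound-treated TSHR-expressing HEK293 cells were stimulated with 1.5 ng/mL TSH (final) in presence of Ro20-1724 for 30 min at RT. HTRF cAMP detection after 1 h; each compound tested at 15 concentrations, triplicate.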
Compound,Potency [1],Potency [2],Potency [3],Potency [4],Potency [5],Potency [6],Potency [7],Potency [8],Potency [9],Potency [10],Potency [11],Potency [12],Potency [13],Potency [14],outcome [15],Potency [16],Potency [17],outcome [18],Potency [19]
C/C=C/C=C/C=O,inactive,inactive,inactive,inactive,inactive,inactive,inactive,inactive,inactive,inactive,inactive,inactive,inactive,inactive,inactive,,,,
CN1C(=O)OC(C)(C)C1=O,inactive,inactive,inactive,inactive,,inactive,,inactive,inactive,inactive,inactive,inactive,inactive,inactive,inactive,inactive,,,
O=c1cc(-c2ccccc2)oc2ccc3ccccc3c12,inactive,inactive,inactive,24.3 µM (active),,,0.686 µM (active),inactive,inactive,21.7 µM (active),,13.8 µM (active),13.8 µM (active),,inactive,inactive,5.45 µM (active),inactive,
CCC(=O)C1CC(C(C)C)CC=C1C (stereo not given),inactive,inactive,inactive,inactive,inactive,inactive,inactive,inactive,inactive,inactive,inactive,inactive,inactive,inactive,,,,,
CC(C)=CC(=O)C=C(C)C,inactive,inactive,inactive,inactive,,inactive,inactive,inactive,inactive,,inactive,inactive,inactive,inactive,inactive,inactive,,inactive,inactive
CCCCCCCCCCCCCCN(CCO)CCO,,,61.1 µM (active),54.5 µM (active),,48.6 µM (active),,inactive,,,34.4 µM (active),,,inactive,inactive,,,,
O=Cc1c2ccccc2c(Cl)c2ccccc12,,inactive,,inactive,,inactive,,inactive,inactive,inactive,inactive,inactive,inactive,inactive,,,inactive,,
Nc1nnc(-c2ccc([N+](=O)[O-])o2)o1,inactive,,54.5 µM (active),,,inactive,inactive,61.1 µM (active),inactive,,,inactive,inactive,inactive,,,inactive,inactive,inactive
CC(=O)Oc1ccc([N+](=O)[O-])cc1CCl,,,30.6 µM (active),inactive,,inactive,,48.6 µM (active),inactive,inactive,inactive,inactive,inactive,inactive,inactive,inactive,,inactive,inactive
c1ccc(C[n+]2cccc3ccccc32)cc1,inactive,,48.6 µM (active),inactive,,inactive,,,inactive,inactive,,inactive,,inactive,,inactive,,inactive,
Cc1ccc(OC(=O)c2ccccc2O)cc1,,,inactive,inactive,,inactive,,inactive,inactive,inactive,,inactive,inactive,inactive,inactive,inactive,inactive,,
CC(CC1c2ccccc2CCc2ccccc21)CN(C)C (stereo not given),inactive,,inactive,33.5 µM (active),,21.1 µM (active),inactive,inactive,inactive,23.7 µM (active),inactive,inactive,inactive,inactive,,,,,
CN1C(=O)N(c2ccccc2Br)Cc2cnc(Nc3ccc4c(c3)OCC(CO)O4)nc21 (stereo not given),,,61.1 µM (active),34.4 µM (active),,38.6 µM (active),,,,38.6 µM (active),,,34.7 µM (active),inactive,inactive,,6.86 µM (active),inactive,inactive
OC(CCN1CCCC1)(c1ccccc1)C1CCCCC1 (stereo not given),inactive,inactive,inactive,inactive,inactive,inactive,,inactive,,inactive,,inactive,inactive,inactive,inactive,,,inactive,
Cc1ccco1,,,inactive,inactive,,inactive,,inactive,inactive,inactive,inactive,inactive,inactive,inactive,,,inactive,inactive,inactive
O=C=Nc1cccc(C(F)(F)F)c1,inactive,,inactive,30.4 µM (active),inactive,inactive,,inactive,,inactive,,inactive,inactive,inactive,inactive,inactive,,inactive,inactive
C[C@@H]1CC(=O)NN=C1c1ccc(NN=C(C#N)C#N)cc1,,,23.7 µM (active) and 13.3 µM (active),inactive,inactive,inactive,,,inactive,inactive,,inactive,inactive,inactive,inactive,,13.3 µM (active),inactive,inactive
CCOc1ccccc1O[C@H](c1ccccc1)[C@H]1CNCCO1,,,inactive,inactive,,inactive,,,,inactive,,inactive,inactive,inactive,,,inactive,inactive,inactive
CC(=O)c1cc2ccccc2s1,inactive,inactive,inactive,inactive,,inactive,inactive,inactive,inactive,inactive,inactive,inactive,inactive,inactive,,inactive,,inactive,inactive
